Screening data: PubChem, several laboratories
A selection: hits, their analogues and other compounds. The true share with any hit is near 2.1%.
Env fusion inh – HIV envelope-mediated fusion inhibition; 360,000 tested, 1.1% active; inhibition, % at 12.3 µM; HeLa-JRFL Env/CEM21 cell fusion, luciferase;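 active = mean replicate inhibition score of at least 50 and every replicate individually at or above 50; inconclusive = only one of the two criteria met; inactive = mean below 50 and not all replicates reaching 50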
GalR3 antag – human GalR3 antagonism; O60755; HEK293 GalR3-CNG cAMP membrane potential fluorescence; galR3 body fused to GalR1 C-terminus; 360,000 tested, 0.44% active; AID 651719; inhibition, % at 3 µM;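 active = inhibition above the screen-wide average plus 3 SD, cut at about 13% in these data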;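 note: forskolin and galanin both at EC90 stimulate the cells; cAMP rise reported by CNG channel membrane potential dye signal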
Target sequence (O60755 1-299 limits assumed): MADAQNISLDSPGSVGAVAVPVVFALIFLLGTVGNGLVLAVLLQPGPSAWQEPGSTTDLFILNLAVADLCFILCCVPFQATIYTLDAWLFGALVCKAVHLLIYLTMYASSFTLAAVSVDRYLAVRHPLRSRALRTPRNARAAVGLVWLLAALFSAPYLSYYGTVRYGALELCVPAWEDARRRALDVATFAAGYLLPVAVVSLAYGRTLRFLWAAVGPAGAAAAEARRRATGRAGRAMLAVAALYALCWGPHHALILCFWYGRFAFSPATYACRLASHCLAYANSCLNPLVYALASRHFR
COUP-TFII inh – NR2F2 (human) inhibition, primary screen | P24468 | HEK293T NGFI-A luciferase reporter, luminescence | 370,000 tested, 0.7% active | inhibition, % at 8.6 µM;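 active = inhibition above a per-plate cutoff, mean inhibition of test wells between control levels plus 3 SD, cut at about 38% in these data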;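 note: cells cotransfected with COUP-TFII expression vector driving the NGFI-A reporter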
Target sequence (P24468 whole entry, looked up): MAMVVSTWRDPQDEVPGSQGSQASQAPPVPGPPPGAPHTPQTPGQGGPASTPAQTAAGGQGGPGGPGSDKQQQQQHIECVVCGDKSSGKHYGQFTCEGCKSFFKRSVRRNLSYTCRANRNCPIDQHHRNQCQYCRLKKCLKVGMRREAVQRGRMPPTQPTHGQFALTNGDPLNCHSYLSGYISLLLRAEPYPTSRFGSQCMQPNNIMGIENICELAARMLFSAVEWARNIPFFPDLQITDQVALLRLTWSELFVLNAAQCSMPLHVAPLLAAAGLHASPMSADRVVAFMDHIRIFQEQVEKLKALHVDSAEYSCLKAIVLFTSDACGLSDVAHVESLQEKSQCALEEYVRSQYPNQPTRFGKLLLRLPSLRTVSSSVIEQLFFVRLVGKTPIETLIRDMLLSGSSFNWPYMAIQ
Gli-Sufu antag – Gli-Sufu pathway antagonism | inhibition, % at 5 µM | 340,000 tested, 0.74% active | Sufu-KO-LIGHT fibroblasts, Gli luciferase reporter luminescence;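 active = inhibition above about 55%, limit read from the data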
aDG glyco up – increases alpha dystroglycan glycosylation; activation, % at 10 µM; Pro5-aDG cells, alpha-DG glycosylation AlphaScreen (IIH6); 0% Pro5, 100% B10-LARGE cell signal; 360,000 tested, 0.22% active;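 active = activation of at least 8% versus controls, or a plate z-score of at least 8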;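 note: Pro5 are CHO cells carrying HIG-tagged alpha-DG that lacks glycosylation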
GalR3 conf – GalR3 (human) antagonism, confirmation | shares compounds with GalR3 antag | HEK293 GalR3 CNG cAMP biosensor, membrane potential fluorescence; galR3 fused to GalR1 carboxy tail; challenged with forskolin and galanin at EC90 | inhibition, % at 3 µM | 1,600 tested, 59% active;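 active = inhibition above the primary screen's cutoff, the mean inhibition of all screened compounds plus 3 SD, cut at about 13% in these data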
HEK-CNG parental – counter-screen for GalR3 antagonists: nonspecific agonists in parental HEK-CNG cells | shares compounds with GalR3 antag | HEK293-CNG parental cells, cAMP membrane potential fluorescence; normalised: DMSO wells 0%, forskolin wells 100% | activation, % at 3 µM | 1,600 tested, 10% active | AID 652268; in the data active = activation above about 1.3%
Gal4-VP16 ctr – counter-screen for COUP-TFII antagonists: inhibitors of VP16. 2,500 tested, 25% active. AID 687007. shares compounds with COUP-TFII inh. HEK293 Gal4-VP16 luciferase reporter, luminescence. inhibition, % at 8.5 µM; in the data active = inhibition above about 13%
NR2F2 inh conf – COUP-TFII (NR2F2) inhibition, confirmation assay; shares compounds with COUP-TFII inh; HEK293 NGFI-A luciferase reporter, luminescence; inhibition, % at 8.5 µM; 2,500 tested, 45% active;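 active = mean inhibition over three repeats above a set limit taken from the earlier primary screen, cut at about 38% in these data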
Hits are given with their value; n = inactive; u = inconclusive; x = not tested or not shown.

SMILES | Env fusion inh | GalR3 antag | COUP-TFII inh | Gli-Sufu antag | aDG glyco up | GalR3 conf | HEK-CNG parental | Gal4-VP16 ctr | NR2F2 inh conf
O=C(CN1CCN(C(c2ccccc2)c2ccccc2)CC1)N1CCOCC1 | x | n | n | n | n | x | x | x | x
CN(c1ccc(C(=O)N2CCN(Cc3ccccc3)CC2)cc1)S(=O)(=O)c1ccccc1 | n | n | n | n | n | x | x | x | x
C[C@H](CO)N1C[C@H](C)[C@@H](CN(C)Cc2ccccc2)Oc2c(NC(=O)C3CCCCC3)cccc2C1=O | n | n | n | n | n | x | x | x | x
O=C(C[C@@H]1CC[C@H]2[C@@H](COC[C@@H](O)CN2CCc2ccccc2)O1)NCc1ccccc1 | n | x | x | x | x | x | x | x | x
COc1ccc(NC(=O)CSc2ncccc2C(=O)OC(C)C)cc1OC | u | 28.0 | 58.4 | n | n | 12.9 | n | n | n
CCOc1ccc(NC(=O)c2ccc(CN3CCc4ccccc4C3)cc2)cc1 | n | 102.9 | 47.6 | n | n | 107.6 | n | n | 40.8
Cc1cc(OCC(=O)Nc2cccc(S(=O)(=O)N3CCCCC3)c2)ccc1Cl | x | n | n | n | n | x | x | x | x
CC(C)(C)CN1CCN(Cc2nc(-c3ccc(F)cc3)cs2)CC1CCO (configuration not stated) | u | 100.9 | 48.1 | n | n | 108.8 | n | n | n
C[C@H](CO)N1C[C@H](C)[C@@H](CN(C)S(=O)(=O)c2cn(C)cn2)Oc2ccc(NC(=O)NC3CCCCC3)cc2CC1=O | n | x | x | x | x | x | x | x | x
CSc1ccccc1OCc1cc(C(=O)N2CCC(c3ccncc3)CC2)no1 | n | 75.2 | 58.0 | x | n | 94.0 | n | n | 51.4
COc1ccc(CNCCc2ccccc2)cc1OCC(N)=O | n | n | n | n | n | x | x | x | x
COC(=O)C[C@H]1C=C[C@@H](NS(=O)(=O)c2ccccc2F)[C@H](CO)O1 | n | x | x | x | x | x | x | x | x
CCOC(=O)c1ccc(NC(=O)c2ccc(CN3CCc4ccccc4C3)cc2)cc1 | 58.3 | 71.4 | 50.8 | n | n | 110.0 | n | n | 54.4
CCCC1CCC2(CCCN2CCOC(=S)Nc2ccccc2Br)CC1 (configuration not stated) | x | x | n | x | x | x | x | x | x
O=C(NC(=S)Nc1ccc(CN2CCOCC2)cc1)c1ccc(-c2cccc(Cl)c2)o1 | n | n | n | n | n | x | x | x | x
O=C(NCc1ccncc1)c1ccc(-c2ccc(F)c(F)c2)c2ccoc12 | n | 29.2 | 70.1 | x | n | n | n | n | 41.0
C[C@@H]1CN([C@H](C)CO)C(=O)Cc2cc(NC(=O)Nc3ccc4c(c3)OCO4)ccc2O[C@@H]1CN(C)Cc1ccc(C(F)(F)F)cc1 | n | x | x | x | x | x | x | x | x
C[C@H](CO)N1C[C@H](C)[C@H](CN(C)C(=O)c2ccncc2)Oc2ncc(C#CC3CCCCC3)cc2C1=O | n | x | x | x | x | x | x | x | x
Cc1oc(-c2ccc(Cl)cc2)nc1CSCC(=O)NC1CCN(Cc2ccccc2)CC1 | n | 96.3 | 52.4 | n | n | 105.5 | n | 14.7 | 57.2
CC(C)NC(=O)N(C)C[C@H]1Oc2ccc(NC(=O)CCCCCC(=O)Nc3ccccc3N)cc2CC(=O)N([C@H](C)CO)C[C@H]1C | n | x | x | x | x | x | x | x | x
CCOC(=O)c1ccc(NC(=O)c2ccc(CN3CCOCC3)cc2)cc1 | x | 94.1 | 49.5 | n | n | 110.3 | n | n | 38.2
O=C(Nc1ccn(Cc2ccccc2F)n1)c1ccc(COc2ccc(Br)cc2)cc1 | 86.7 | 97.1 | 72.8 | n | n | 106.5 | n | n | 47.0
CCCNC(=O)C[C@H]1C[C@H]2c3cc(NC(=O)COC)ccc3O[C@H]2[C@@H](CO)O1 | n | x | x | x | x | x | x | x | x
Cc1oc(-c2ccc(Cl)cc2)nc1CN1CCCC(C(=O)NCc2cccnc2)C1 (configuration not stated) | 86.7 | 83.3 | 52.2 | n | n | 111.1 | n | n | 46.3
CN(C)c1ccc(CC(=O)N2CCCC(c3cc(C(=O)Nc4ccc(C(C)(C)C)cc4)no3)C2)cc1 (configuration not stated) | x | 49.0 | 63.5 | x | n | 109.3 | n | 13.7 | 61.1
SMILES | Env fusion inh | GalR3 antag | COUP-TFII inh | Gli-Sufu antag | aDG glyco up | GalR3 conf | HEK-CNG parental | Gal4-VP16 ctr | NR2F2 inh conf
COc1ccc(-c2ccc(C(=O)NCc3ccncc3)c3occc23)c(C)c1 | n | 90.0 | 68.5 | x | n | 102.6 | n | n | 55.9
CC(O)CC(=O)OC[C@]12CC[C@H]3[C@@](C)(CC[C@H]4C(C)(C)CCC[C@]34C)[C@@H]1CC(C1=CC(=O)OC1O)O2 (some centres not stated) | x | 23.2 | 86.5 | x | n | 21.9 | n | 52.3 | 72.4
Cc1cc(CSc2ccccc2)ccc1NC(=O)c1ccc(CN2CCOCC2)cc1 | 68.3 | 105.5 | 63.3 | n | n | 121.8 | n | n | 60.5
CCNC(=O)OCCC12CC3CC(CC(C3)C1)C2 | n | n | n | n | n | x | x | x | x
O=C(N/N=C/c1ccncc1)c1cccs1 | x | x | x | n | n | x | x | x | x
COC(=O)C1CCCCN1C(=O)c1cc(COc2cccc3cnccc23)on1 (configuration not stated) | 63.9 | 106.2 | 61.4 | x | n | 107.0 | n | n | 59.5
COc1ccc(C(=O)Nc2nc3ccccc3[nH]2)cc1 | n | n | n | n | n | x | x | x | x
COc1cccc(NC(=O)c2ccc(CN3CCc4ccccc4C3)cc2)c1 | n | 46.5 | 54.0 | n | n | 102.4 | n | n | n
Cn1c(CN2CCCCC2)nc2cc(NC(=O)c3ccc(Cl)cc3)ccc21 | 78.5 | 80.9 | 62.2 | n | n | 48.1 | n | n | 47.7
O=C(Nc1cc(Cl)cc(Cl)c1)N[C@@H]1CC[C@@H](CCNS(=O)(=O)c2cccc(F)c2)O[C@H]1CO | n | x | x | x | x | x | x | x | x
Cc1noc(C)c1NC(=O)N(C)C[C@@H]1OCCCC[C@H](C)Oc2ccc(NC(=O)Cc3ccccc3)cc2C(=O)N([C@@H](C)CO)C[C@H]1C | n | x | x | x | x | x | x | x | x
O=C(NNC(=O)c1ccc(NC(=O)c2ccccc2)cc1)c1ccc(F)cc1 | n | n | n | n | n | x | x | x | x
COc1ccc(-c2coc3c(C(=O)NCc4ccc(OC)c(OC)c4)cccc23)c(C)c1 | n | 88.6 | 78.6 | x | n | 103.6 | n | n | 69.2
COc1ccc(CC2(CO)CCN(Cc3ccc(NC(C)=O)cc3)CC2)cc1 | n | n | n | n | n | x | x | x | x
